# Measurements: publication PMC12820563, “FoxP3 forms a head-to-head dimer in vivo and stabilizes its multimerization on adjacent microsatellites”
# Over roughly 16,000 sequences, “rpm ratio (pull-down/input)” has its median near 0.94; the highest 2% begin near 1.7. This excerpt belongs to a sample that is enriched for the highest values.
# Biological target: T1, MBP-FoxP1dN (Mus musculus, UniProt P58462 326-579)
# T1 sequence: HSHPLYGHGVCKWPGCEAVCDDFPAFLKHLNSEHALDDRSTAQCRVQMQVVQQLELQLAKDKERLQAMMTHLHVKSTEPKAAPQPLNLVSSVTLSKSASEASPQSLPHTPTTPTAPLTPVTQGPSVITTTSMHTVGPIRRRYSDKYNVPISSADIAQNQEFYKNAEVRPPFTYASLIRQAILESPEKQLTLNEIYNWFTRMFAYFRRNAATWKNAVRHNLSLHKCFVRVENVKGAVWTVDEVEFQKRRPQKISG
# Experiment: PD-seq (MBP pull-down with sequencing); 20 mM Tris-HCl pH 7.5, 100 mM NaCl, 1.5 mM MgCl2, 0.4 uM protein, 0.1 uM dsDNA library, 30 min, room temperature, amylose pull-down; high values mean tight binding
# Details: protein: recombinant; tags: His6-MBP; chain copies: 2; dsDNA, one strand shown
# Method in brief: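 Mouse FoxP3 or FoxP1 fragment lacking the N-terminus, His6-MBP-tagged and expressed in E. coli, was incubated at 0.4 µM with 0.1 µM Klenow-filled degenerate double-stranded DNA library for 30 min at room temperature in Tris pH 7.5 buffer with NaCl and MgCl2. Complexes captured on amylose resin were washed three times and their DNA sequenced on Illumina. Binding is reads-per-million enrichment of pull-down over input, replicates pooled.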
row,Sequence,binding signal
1,GATGATTGTTCTCCCAGCTGATGAATTCAGTCTATCGAGTAAACAAATTTTCCTAATCTTTCTGTTCAAGCGCCATCTAC,0.905 RPM ratio (pull-down/input)
2,GATGATTGTTCTCCCAGCTGATGAATTGCTTATTTCGAGTAAACAAATTTTCCTAATCTTTCTGTTCAAGCGCCATCTAC,1.62 RPM ratio (pull-down/input)
3,GATGATTGTTCTCCCAGCTGATGAATTGAGTGGCTCGAGTAAACAAATTTTCCTAATCTTTCTGTTCAAGCGCCATCTAC,0.823 RPM ratio (pull-down/input)
4,GATGATTGTTCTCCCAGCTGATGAATTAGTGAGATCGAGTAAACAAATTTTCCTAATCTTTCTGTTCAAGCGCCATCTAC,0.857 RPM ratio (pull-down/input)
5,GATGATTGTTCTCCCAGCTGATGAATTTTCACAATCGAGTAAACAAATTTTCCTAATCTTTCTGTTCAAGCGCCATCTAC,1.29 RPM ratio (pull-down/input)
6,GATGATTGTTCTCCCAGCTGATGAATTCGGGTAGTCGAGTAAACAAATTTTCCTAATCTTTCTGTTCAAGCGCCATCTAC,0.855 RPM ratio (pull-down/input)
7,GATGATTGTTCTCCCAGCTGATGAATTAGCGCACTCGAGTAAACAAATTTTCCTAATCTTTCTGTTCAAGCGCCATCTAC,0.88 RPM ratio (pull-down/input)
8,GATGATTGTTCTCCCAGCTGATGAATTTAGTCTCTCGAGTAAACAAATTTTCCTAATCTTTCTGTTCAAGCGCCATCTAC,0.934 RPM ratio (pull-down/input)
9,GATGATTGTTCTCCCAGCTGATGAATTAAGCCTATCGAGTAAACAAATTTTCCTAATCTTTCTGTTCAAGCGCCATCTAC,0.873 RPM ratio (pull-down/input)
10,GATGATTGTTCTCCCAGCTGATGAATTAAACAGATCGAGTAAACAAATTTTCCTAATCTTTCTGTTCAAGCGCCATCTAC,1.27 RPM ratio (pull-down/input)
11,GATGATTGTTCTCCCAGCTGATGAATTGCTTTGTTCGAGTAAACAAATTTTCCTAATCTTTCTGTTCAAGCGCCATCTAC,1.11 RPM ratio (pull-down/input)
12,GATGATTGTTCTCCCAGCTGATGAATTGTTGTATTCGAGTAAACAAATTTTCCTAATCTTTCTGTTCAAGCGCCATCTAC,2.21 RPM ratio (pull-down/input)
13,GATGATTGTTCTCCCAGCTGATGAATTGGATGTATCGAGTAAACAAATTTTCCTAATCTTTCTGTTCAAGCGCCATCTAC,1.1 RPM ratio (pull-down/input)
14,GATGATTGTTCTCCCAGCTGATGAATTTTATGTTTCGAGTAAACAAATTTTCCTAATCTTTCTGTTCAAGCGCCATCTAC,1.19 RPM ratio (pull-down/input)
15,GATGATTGTTCTCCCAGCTGATGAATTGTTTATGTCGAGTAAACAAATTTTCCTAATCTTTCTGTTCAAGCGCCATCTAC,2.77 RPM ratio (pull-down/input)
16,GATGATTGTTCTCCCAGCTGATGAATTCAGCACATCGAGTAAACAAATTTTCCTAATCTTTCTGTTCAAGCGCCATCTAC,0.96 RPM ratio (pull-down/input)
17,GATGATTGTTCTCCCAGCTGATGAATTGATCTATTCGAGTAAACAAATTTTCCTAATCTTTCTGTTCAAGCGCCATCTAC,1.15 RPM ratio (pull-down/input)
18,GATGATTGTTCTCCCAGCTGATGAATTGTTTACCTCGAGTAAACAAATTTTCCTAATCTTTCTGTTCAAGCGCCATCTAC,2.65 RPM ratio (pull-down/input)

row,Sequence,binding signal
1,GATGATTGTTCTCCCAGCTGATGAATTTCTATTATCGAGTAAACAAATTTTCCTAATCTTTCTGTTCAAGCGCCATCTAC,1.48 RPM ratio (pull-down/input)
2,GATGATTGTTCTCCCAGCTGATGAATTCCCTCCATCGAGTAAACAAATTTTCCTAATCTTTCTGTTCAAGCGCCATCTAC,0.855 RPM ratio (pull-down/input)
3,GATGATTGTTCTCCCAGCTGATGAATTCGGCTCCTCGAGTAAACAAATTTTCCTAATCTTTCTGTTCAAGCGCCATCTAC,0.747 RPM ratio (pull-down/input)
4,GATGATTGTTCTCCCAGCTGATGAATTTAATGTTTCGAGTAAACAAATTTTCCTAATCTTTCTGTTCAAGCGCCATCTAC,1.15 RPM ratio (pull-down/input)
5,GATGATTGTTCTCCCAGCTGATGAATTGAATAAGTCGAGTAAACAAATTTTCCTAATCTTTCTGTTCAAGCGCCATCTAC,0.918 RPM ratio (pull-down/input)
6,GATGATTGTTCTCCCAGCTGATGAATTACCAATCTCGAGTAAACAAATTTTCCTAATCTTTCTGTTCAAGCGCCATCTAC,0.961 RPM ratio (pull-down/input)
7,GATGATTGTTCTCCCAGCTGATGAATTATGTCTGTCGAGTAAACAAATTTTCCTAATCTTTCTGTTCAAGCGCCATCTAC,0.913 RPM ratio (pull-down/input)
8,GATGATTGTTCTCCCAGCTGATGAATTCGATCATTCGAGTAAACAAATTTTCCTAATCTTTCTGTTCAAGCGCCATCTAC,0.949 RPM ratio (pull-down/input)
9,GATGATTGTTCTCCCAGCTGATGAATTTTAAATTTCGAGTAAACAAATTTTCCTAATCTTTCTGTTCAAGCGCCATCTAC,0.924 RPM ratio (pull-down/input)
10,GATGATTGTTCTCCCAGCTGATGAATTCTCTTCATCGAGTAAACAAATTTTCCTAATCTTTCTGTTCAAGCGCCATCTAC,0.886 RPM ratio (pull-down/input)
11,GATGATTGTTCTCCCAGCTGATGAATTAAACTAATCGAGTAAACAAATTTTCCTAATCTTTCTGTTCAAGCGCCATCTAC,1.09 RPM ratio (pull-down/input)
12,GATGATTGTTCTCCCAGCTGATGAATTCTTTAAGTCGAGTAAACAAATTTTCCTAATCTTTCTGTTCAAGCGCCATCTAC,0.837 RPM ratio (pull-down/input)
13,GATGATTGTTCTCCCAGCTGATGAATTTATGCAGTCGAGTAAACAAATTTTCCTAATCTTTCTGTTCAAGCGCCATCTAC,1.11 RPM ratio (pull-down/input)
14,GATGATTGTTCTCCCAGCTGATGAATTCTGTTTGTCGAGTAAACAAATTTTCCTAATCTTTCTGTTCAAGCGCCATCTAC,2.36 RPM ratio (pull-down/input)
15,GATGATTGTTCTCCCAGCTGATGAATTGGGGCACTCGAGTAAACAAATTTTCCTAATCTTTCTGTTCAAGCGCCATCTAC,0.856 RPM ratio (pull-down/input)
16,GATGATTGTTCTCCCAGCTGATGAATTGTTTAGGTCGAGTAAACAAATTTTCCTAATCTTTCTGTTCAAGCGCCATCTAC,1.93 RPM ratio (pull-down/input)
17,GATGATTGTTCTCCCAGCTGATGAATTGCTTTTATCGAGTAAACAAATTTTCCTAATCTTTCTGTTCAAGCGCCATCTAC,1.26 RPM ratio (pull-down/input)
